Screens (PubChem)
a7 integrin act: activates integrin-mediated alleviation for muscular dystrophy. alpha7betagal myoblasts, beta-gal FDG fluorescence, 48 h. Potency, µM (doses to about 38.3 µM), without a hit: at the highest dose activation, actives largely listed as activators. AID 624291. actives 0.064% (n = 350,000);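 note: potency is the fitted concentration of half-maximal effect; 100% = response of the positive control SU9516; nearly all actives have a fitted effect of over 60% in size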
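Alpha7betagal+/- myoblasts (passage 13) were plated 16-24 hr, then exposed to compounds (1:260 dilution of DMSO stock) for 48 hours at 37C. After MPER lysis, β-galactosidase reporter activity was read as FDG fluorescence (ex 480/em 540) after 30 minutes.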
DRD3 agonist: D3 dopamine receptor (human) agonism; P35462; D3R DiscoveRx beta-arrestin cells, luminescence, 90 min; max activation, %; actives 0.58% (n = 410,000); in the data active = max activation above about 30%; note: 0% is about no effect
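Cells at 1500/well, incubated overnight, then treated with pinned compounds (dopamine as control) for 90 min at 37 degrees C. DiscoveRx reagent added for 30 - 60 minutes at room temperature; luminescence read.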
B2AR arrestin: agonists driving beta-arrestin recruitment to human beta2-adrenergic receptor; beta-arrestin recruitment to beta2AR, cell-based reporter; Potency, µM (series often up to 46.1 µM), without a hit: top-dose activation, usual class: activators; actives 0.02% (n = 330,000);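 note: potency is the fitted concentration of half-maximal effect; 0% = DMSO controls and full agonism = EC100 isoproterenol or metaproterenol; nearly all actives have a fitted effect of over 65% in size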
Target sequence (P07550 whole entry, looked up): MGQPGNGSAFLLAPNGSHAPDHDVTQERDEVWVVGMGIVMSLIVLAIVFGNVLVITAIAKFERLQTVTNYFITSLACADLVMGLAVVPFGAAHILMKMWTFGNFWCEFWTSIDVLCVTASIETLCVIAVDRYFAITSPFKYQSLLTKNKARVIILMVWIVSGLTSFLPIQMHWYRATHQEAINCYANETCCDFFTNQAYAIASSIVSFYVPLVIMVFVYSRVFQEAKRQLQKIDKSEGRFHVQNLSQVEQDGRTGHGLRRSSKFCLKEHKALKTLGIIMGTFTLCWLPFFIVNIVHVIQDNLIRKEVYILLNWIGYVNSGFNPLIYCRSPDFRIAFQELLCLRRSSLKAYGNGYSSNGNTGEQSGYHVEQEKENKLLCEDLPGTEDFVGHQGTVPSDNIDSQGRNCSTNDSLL
D3 antag: D3 dopamine receptor (human) antagonism; P35462; D3R cells, DiscoveRx beta-arrestin luminescence, antagonist mode; hits give low values; actives 2.5% (n = 360,000); max response, negative = inhibition, %; in the data active = max response below about -50%; inconclusive = no clear call, values can overlap the other calls; note: % is set by controls: 0 for no effect and ±100 for the full control effect
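Cells plated overnight at 1500 cells/well, then exposed to library compounds with dopamine controls for 90 minutes at 37 degrees C. DiscoveRx reagent added for 30–60 minutes at room temperature; luminescence read, quantitative HTS format.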
IDH1 R132H inh: human IDH1 R132H inhibition. O75874. IDH1-R132H enzyme, NADPH consumption, diaphorase/resazurin fluorescence. Potency, µM (series often up to 76.6 µM), without a hit: at the top dose activity change, negative = inhibition, actives largely listed as inhibitors. actives 0.093% (n = 390,000). AID 602179; note: potency is the fitted concentration of half-maximal effect; % is set by controls: 0 for no effect and ±100 for the full control effect; nearly all actives have a fitted effect of over 65% in size
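IDH1-R132H (0.5 ug/mL) preincubated 30 min with compound, then NADPH (0.016 mM) and alpha-KG (2 mM) added; 80 min at RT, pH 7.5. Remaining NADPH coupled via diaphorase/resazurin to fluorescence (540/590 nm); concentration-response curves normalized to no-enzyme control.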
The depositor's hits bear a star; ? = inconclusive; · = no result shown; [ ] = dose if it differs, or a comment. A selection: hits, their analogues and other compounds. The true share with any hit is near 2.9%. Unless noted, calls come from the whole dose curve; as a rule, active = well fitted curve in the direction sought with a large enough effect; inconclusive = small, poorly fitted or top-dose-only effect, or another doubt; inactive = no such curve, though single readings can be large; an effect the other way counts as inactive or inconclusive.

SMILES | a7 integrin act | DRD3 agonist | B2AR arrestin | D3 antag | IDH1 R132H inh
CC(C(=O)c1cn(C)c2ccccc12)c1ccccc1 (stereo not drawn) | 12% | 20 | -1% | -70* | 12%
C[C@H]1CC[C@]2(NC1)O[C@H]1C[C@H]3[C@@H]4CC[C@H]5C[C@@H](O[C@@H]6O[C@H](CO)[C@H](O[C@@H]7O[C@H](CO)[C@@H](O)[C@H](O[C@@H]8OC[C@@H](O)[C@H](O)[C@H]8O)[C@H]7O[C@@H]7O[C@H](CO)[C@@H](O)[C@H](O)[C@H]7O)[C@H](O)[C@H]6O)CC[C@]5(C)[C@H]4CC[C@]3(C)[C@H]1[C@@H]2C | · | -22 | · | · | ·
CNC(C)CC1CCCCC1 (stereo not drawn) | · | -22 | · | · | ·
Clc1ccc2c(c1)C(c1ccccc1Cl)=NCc1nnc(N3CCN(CCOc4ccccc4)CC3)n1-2 | -31% | 54* | ? | -11 | -4%
COc1cc(C[C@@H](C)N)c(OC)cc1C | · | -14 | · | · | ·
N#CC(C#N)=Cc1ccc(O)c(O)c1 | · | 7 | 0% | 32 | -5%
C[C@H]1[C@@H]2Cc3ccc(O)cc3[C@@]1(C)CCN2C | · | 0 | · | · | ·
COC(=O)C1=C(c2cccc(OCc3ccccc3)c2)C[C@@H]2CC[C@H]1N2C(=O)NC1CCN(Cc2ccccc2)CC1 | -48% | -49 | 0% | -120* | 15%
CC1=NN(c2ccccc2)C(=O)C1/C=C1/C(=O)NC(=O)N(c2cccc(C)c2)C1=O (stereo not drawn) | · | · | -2% | · | ·
O=P(Nc1cccc(Cl)c1)(Oc1ccccc1)Oc1ccccc1 | -18% | 32* | 0% | 21 | -6%
CCCCCCC(=O)O[C@H]1CC[C@H]2[C@@H]3CC[C@H]4CC(=O)C=C(C)[C@]4(C)[C@H]3CC[C@]12C | · | 7 | · | · | ·
Cc1cccc(CN2CCN(Cc3ccc(Cl)cc3)CC2)c1 | -42% | -22 | -1% | -64* | 11%
CCOC(=O)NC(O)C(Cl)(Cl)Cl (stereo not drawn) | · | 3 | · | · | ·
CN1CCc2cc(O)cc3c2[C@H]1Cc1ccc(O)c(O)c1-3 | · | -32 | · | -84* | 0%
CCN(CC)/[N+]([O-])=N/O | · | 3 | · | · | ·
O=C(c1ccc2c3c(cccc13)CC2)C1CCCN(CC2CC2)C1 (stereo not drawn) | -18% | -27 | -1% | -81* | 6%
CC1=CC(=O)OC2CC3OC4C[C@@H](C)C5OC6CC7O[C@]8(C)C/C=C\C9OC%10CC%11OC(CC(C)CO)CC(O)[C@]%11(C)OC%10CC9OC8C[C@]7(C)O[C@]6(C)CCC5OC4C[C@]3(C)OC12 (stereo partly drawn) | 13% | 46* | 0% | 60 | 12%
Oc1ccc(Cl)cc1CN1CCN(Cc2ccccc2)CC1 | -11% | -3 | 0% | -66* | 5%
CCN1CCN(Cc2ccccc2C)CC1 | -27% | -13 | 0% | -66* | 3%
O=C(CCl)c1ccc(Cl)cc1Cl | · | -11 | · | · | ·
Oc1ccc2c3c1O[C@H]1[C@@H](O)C=C[C@H]4[C@@H](C2)NCC[C@@]341 | · | -12 | · | · | ·
COC(=O)C1=C(c2ccccc2OCc2ccccc2)C[C@@H]2CC[C@H]1N2C(=O)NCc1ccccc1 | -11% | -12 | 3% | -13 | 9%
CCOC(C(=O)OCCCN(CC)CC)(c1ccccc1)c1ccccc1 | -30% | -11 | -1% | -55* | 0%
CNC(C)Cc1ccccc1OC (stereo not drawn) | · | -12 | · | · | ·
NP(=O)(OCCCc1ccccc1)c1ccccc1 (stereo not drawn) | -7% | 36* | -1% | -15 | -6%
SMILES | a7 integrin act | DRD3 agonist | B2AR arrestin | D3 antag | IDH1 R132H inh
COC(=O)[C@@H](N)CCCN/C(N)=N/[N+](=O)[O-] | · | -9 | · | · | ·
O=[N+]([O-])c1cccc(CN2CCN(Cc3ccc(Br)cc3)CC2)c1 | 0% | -7 | 0% | -102* | 0%
CC(CCc1ccccc1)NC(C)C(O)c1ccc(O)cc1 (stereo not drawn) | · | 0 | 4% | -70* | -5%
CN1CC[C@@]23CCCC[C@@H]2[C@@H]1Cc1ccc(O)cc13 | · | -6 | 0% | -13 | -2%
Cc1ccccc1C(=O)Nc1ccc(C(=O)OCc2cc(=O)n3nc(C4CC4)sc3n2)cc1 | · | 8 | · | · | 47%
Cc1cccc(N2C(=O)NC(=O)/C(=C\c3ccc4c(c3)CCCN4Cc3ccccc3)C2=O)c1 | 1% | -1 | 0% | -2 | 52µM*
CN1CCC(c2c[nH]c3ccccc23)C1 (stereo not drawn) | -15% | -2 | 0% | -100* | 7%
Fc1cccc(F)c1CN1CCN(c2ccc(Cl)cc2)CC1 | -25% | -12 | -1% | -16 | 0%
COc1cc(OC)c(OC)cc1CNCCc1ccc(F)cc1 | 0% | -18 | 0% | 0 | 3%
Fc1ccc(CN2CCN(c3ccc(Cl)cc3)CC2)cc1 | 2% | 0 | 0% | -52* | -4%
CCc1ccc(CN2CCN(Cc3ccc(SC)cc3)CC2)cc1 | -26% | -19 | 0% | ? | 4%
CCOC(=O)[C@]12Cc3cc(Cl)ccc3[C@H]1N(C)C(=O)c1ccccc12 | · | 1 | · | 19 | ·
C=C1C(O)[C@@H]2O[C@]3(CC[C@H](/C=C/C(C)[C@@H]4CC(C)=CC5(O[C@H](C[C@@](C)(O)C(=O)O)CCC5O)O4)O3)CC[C@H]2O[C@@H]1C(O)CC(C)[C@H]1OC2(CCCCO2)CCC1C (stereo partly drawn) | ? | -70 | -2% | -132* | 0%[38.3 µM]
COc1cc(CC(C)N)cc(OC)c1OC (stereo not drawn) | · | 13 | · | · | ·
Cc1nc2ccccc2c(=O)n1-c1ccccc1Cl | · | 8 | · | · | ·
CC(c1ccccc1)n1cncc1C(=O)N1CCCC1=O (stereo not drawn) | 8% | 30* | 0% | 28 | 4%
CCC(OC(C)=O)C(CC(C)NC)(c1ccccc1)c1ccccc1 (stereo not drawn) | · | -13 | · | · | ·
CCCCn1c(O)c(C(CC)=NCCCN(C)C)c(=O)[nH]c1=O | 3% | -5 | 0% | -64* | 11%
CC1(C)CSC(Nc2ccc(F)c(Cl)c2)=N1 | -14% | 0 | 0% | 0 | -2%
COc1ccc(CN2CCN(c3ccccc3F)CC2)cc1O | -16% | 9 | 0% | -70* | 7%
CC[C@H]1[C@@H]2C[C@H]3[C@@H]4N(C)c5ccccc5[C@]45C[C@@H](C2[C@H]5O)N3[C@@H]1O (stereo partly drawn) | · | -25 | · | · | ·
O=C(CS(=O)C(c1ccccc1)c1ccccc1)NO (stereo not drawn) | · | 9 | · | · | ·
O=C(Cc1ccccc1)N1CCN(C2CCCC2)CC1 | 5% | -4 | 0% | -72* | 11%
O=c1[nH]c(=O)n(-c2cccc3ccccc23)c(O)c1C=NCc1ccc2c(c1)OCO2 | 3% | -1 | 0% | -63* | 3%
C#C[C@]1(O)C=C[C@H]2[C@@H]3CCC4=CC(=O)CC[C@@H]4[C@H]3CC[C@@]21CC | · | 0 | · | · | ·
CCOC(=O)c1cncn1[C@H](C)c1ccccc1 | · | · | 0% | · | ·
COC(=O)c1ccc(CN2CCN(Cc3ccccc3)CC2)cc1 | 17% | -74 | 0% | -81* | 2%
